Data as given in PubChem BioAssay AID1203 (The Scripps Research Institute Molecular Screening Center, 2008).
Among all 200,000 compounds or so, about 80 (0.04%) were called active.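 How the source made its calls: active means activation above the mean across all tested compounds plus 3 SD, cutoff set per campaign (cut at about 5.5% in these data); inactive means the rest.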 Many of the other results were omitted from the sample, so actives are more common in it than they were.

Assay: Hsp70 transcriptional activators, primary screen, cell-based, HeLa, Hsp70 promoter luciferase, luminescence, 10 µM (AID 1203);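 further: 100% = MG132 at 30 µM as the positive control and 0% = DMSO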
Conditions: HeLa Hsp70 promoter luciferase reporter, at 10 µM, hits give high values, scaled: vehicle 0, proteasome-inhibitor control 100%

SMILES	activation
CN1C(=O)/C(=C/c2ccc(C(=O)NC3CCCC3)cc2)Oc2ccccc21	0.12% (inactive)
CCNC(=O)NNC(=O)C1CC(c2cccs2)=NO1 (stereo unspecified)	-0.44% (inactive)
CC(NC(=O)CC1SC(N)=NC1=O)c1ccccc1 (stereo unspecified)	-0.02% (inactive)
CCCN(CC1COc2ccccc2O1)C(=S)Nc1ccc(C)cc1 (stereo unspecified)	-0.24% (inactive)
CC1CN/C(=C\C(=O)c2ccc(Br)cc2)C(=O)N1 (stereo unspecified)	-0.31% (inactive)
Cc1ccc(N2C(=O)C(NC(=O)c3c(F)cccc3F)(C(F)(F)F)C3=C2CC(C)(C)CC3=O)cc1 (stereo unspecified)	-0.33% (inactive)
CC(C)CC(=O)NC(=S)Nc1ccc(F)cc1F	-0.43% (inactive)
Cc1ccc(NC(=O)OCc2cncs2)cc1	0.06% (inactive)
CCCC1NC(=S)NC(C)=C1C(C)=O (stereo unspecified)	-0.09% (inactive)
O=C(Nc1nc(-c2cccnc2)cs1)c1ccccc1F	0.2% (inactive)
Cc1cc(C)cc(NC(=O)c2cccc(NC(=O)C3C4CC5OC(=O)C3C5C4)c2)c1 (stereo unspecified)	0.09% (inactive)
CCNc1nc(NC(C)C)nc(N2CC(=O)N(CC(=O)OCC)C2=N)n1	-0.19% (inactive)
NS(=O)(=O)c1cccnc1Nc1cccc(Cl)c1	0.75% (inactive)
CCc1cc2c(=O)c(-c3ccc(F)cc3)c(C(F)(F)F)oc2cc1OCC(=O)O	-0.05% (inactive)
CC(C)Oc1ccccc1C(=O)NC(CO)C(=O)O (stereo unspecified)	0.09% (inactive)
O=C(CC1C(=O)NCCN1Cc1ccc(-c2ccccc2)cc1)NCc1ccncc1 (stereo unspecified)	-0.07% (inactive)
CCCNCc1cc(OCC)c(OCC(=O)Nc2ccccc2)cc1Br	-0.15% (inactive)
O=C1Oc2ccccc2C(=O)/C1=C/c1ccccc1O	-0.37% (inactive)
O=C(Nc1cccc(Cl)c1)Nc1ccccc1NS(=O)(=O)c1cccs1	-0.23% (inactive)
CCc1ccc(NC(=O)C(C)OC(=O)/C=C/c2cccc([N+](=O)[O-])c2)cc1 (stereo unspecified)	-0.25% (inactive)
C/C(CC(=O)Nc1cccc(F)c1)=N\NC(=O)C(=O)NC1CCCCC1	-0.18% (inactive)
